Source: PubChem (several laboratories)
EBV LMP1 NFkB: reduces LMP1-driven NF-kappaB luciferase signal; 350,000 compounds, 0.69% hits; LMP1-induced NF-kappaB luciferase reporter cells, luminescence; inhibition, % at 12.5 µM; AID 504558; in the data active = inhibition above about 41%
Shn3 inh set2: inhibitors of Schnurri-3 3'UTR reporter in osteoblasts. 360,000 compounds, 0.52% hits. Clone20 osteoblast Shn3 3'UTR firefly luciferase, 24 h. inhibition, % at 12.5 µM;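 active = mean inhibition of at least 75% with every replicate also reaching 75%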
TWEAK Fn14 block: blocks TWEAK-Fn14 interaction in a reporter cell assay; TWEAK-stimulated Fn14 reporter cells, luciferase luminescence, 8 h; 360,000 compounds, 2% hits; inhibition, % at 10 µM; AID 1159606; in the data active = inhibition above about 50%
MITF TRPM1 inh: reduces MITF-dependent TRPM1 promoter luciferase signal; SK-MEL-5 TRPM1 promoter luciferase, 24 h; inhibition, % at 12.5 µM; 330,000 compounds, 0.83% hits; AID 488899;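 active = mean inhibition across replicates of 60% or more, whatever share of single replicates reaches that level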
TROY NFkB inh: inhibitors of TROY-dependent NF-kB signaling. Q293 LMP1-TROYcd NF-kB luciferase reporter, 4 h. inhibition, % at 10 µM. 360,000 compounds, 0.98% hits;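 active = compounds whose plate-normalised and pattern-corrected inhibition of the luciferase reporter signal at the single screening dose is 50% or more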
HIF-2a inh: inhibitors of HIF-2a; 786-0 RCC cells HIF-2a reporter, luciferase luminescence, overnight; inhibition, % at 18.8 µM; 360,000 compounds, 0.72% hits; AID 624352;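 active = inhibition of the luminescence signal of 40% or more relative to plate controls, in a single-dose primary screen at 18.75 µM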
Each line names hits and unclear results; the compound was inactive in the other large screens. Most compounds without a hit are left out; they make up all but 3.4% or so of the library.

O=C1CC2(CCN(C(=O)c3c(F)cccc3F)CC2)Oc2ccccc21	none
CCSc1nnc(COc2ccccc2)n1CC	none
CN(C)c1ccc(/C=C/c2nc3ccccc3s2)cc1	TWEAK Fn14 block 105, MITF TRPM1 inh 77, TROY NFkB inh 65, HIF-2a inh 62
O=C1CNC(c2ccccc2)C(c2ccccc2)N1 (stereo not drawn)	none (no result: MITF TRPM1 inh)
COC(=O)c1c[nH]c2c1-c1cc(C(=O)OCc3ccccc3)n(S(=O)(=O)c3ccc(C)cc3)c1C(=O)C2=O	TWEAK Fn14 block 99, MITF TRPM1 inh 112, TROY NFkB inh 57
COc1ccc(NC(=O)CSc2nc(C)c3c(c2C#N)CCCC3)cc1	none
N#Cc1ccc(-c2csc(NNC(=O)c3ccccc3)n2)cc1	none
COc1ccccc1CNc1nc(NCC2CC2)nc2ccsc12	none (no result: EBV LMP1 NFkB, MITF TRPM1 inh)
COc1ccc(S(=O)(=O)Nc2cccc3ccc(O)cc23)cc1	none
Cn1cccc1/C=N/n1c(-c2ccc(Cl)cc2Cl)n[nH]c1=S	EBV LMP1 NFkB 84
CC1=NOC(=O)/C1=C\c1ccc(-c2ccc(Cl)cc2Cl)o1	MITF TRPM1 inh 72.6, HIF-2a inh 56.0
Cc1nc([N+](=O)[O-])c(Br)n1CC(=O)c1ccc2ccccc2c1	Shn3 inh set2 95.0
Cc1ccc(NC(=O)/C=C/c2ccc(S(=O)(=O)N3CCOCC3)cc2)cc1S(=O)(=O)N(C)C	TWEAK Fn14 block 68, TROY NFkB inh 53
O=C1N/C(=C/c2cccn2-c2ccc(F)cc2)C(=O)N1Cc1ccccc1F	TWEAK Fn14 block 74.9
CC(=O)Nc1ccc(S(=O)(=O)Nc2ccc3[nH]c(=O)[nH]c3c2)cc1	TWEAK Fn14 block 54
CC(C)C(=O)Nc1ccc(NC(=S)NC(=O)c2ccccc2F)cc1	none
COc1cc2c(cc1OC)/C(=C/c1ccc(Cl)cc1)C(=O)OC2	TROY NFkB inh 50.2
O=S1(=O)CC(N2CCN(CC3CC3)CC2)CN1Cc1ccc(F)cc1 (stereo not drawn)	none (no result: EBV LMP1 NFkB, MITF TRPM1 inh)
CC(=O)Nc1ccc(Sc2ncnc3scc(-c4ccccc4)c23)cc1	TWEAK Fn14 block 62
Cc1nnc(SCC(=O)Nc2ccc(-c3nc4ccccc4s3)cc2)s1	TWEAK Fn14 block 77.4, TROY NFkB inh 54.7
CC(C)(C)OC(=O)CC12CCCCC1NC(=O)O2 (stereo not drawn)	none (no result: MITF TRPM1 inh)
Cc1nn(-c2ccccc2)c(Cl)c1/C=N/Nc1ccc(S(=O)(=O)Nc2ccccc2C(=O)O)cc1[N+](=O)[O-]	TROY NFkB inh 52
CC(=O)Nc1cc(-c2cccc(NS(C)(=O)=O)c2)cn2c(-c3ccc(F)c(Cl)c3)cnc12	TWEAK Fn14 block 92 (no result: EBV LMP1 NFkB, MITF TRPM1 inh)
CN1CCN(Cc2cc(COCc3ccccc3)c3cccnc3c2O)CC1	EBV LMP1 NFkB 57.6, MITF TRPM1 inh 79.2
CCN1C(=O)CC(C(C)C)N(C2CCCC2)c2nc(Nc3ccc(C(=O)NC4CCN(C)CC4)cc3OC)ncc21 (stereo not drawn)	MITF TRPM1 inh 84
O=C(N/N=C/c1ccc([N+](=O)[O-])o1)C1CCCC1	none
CCC1(C)Cc2ccccc2-c2nc(NCCO)n(-c3ccc(C)cc3)c(=O)c21 (stereo not drawn)	TROY NFkB inh 54.2
CCOCCCNC(=O)C(NC(=O)CNC(C)=O)c1ccc(C)cc1 (stereo not drawn)	TWEAK Fn14 block 73.1
CCOC(=O)c1sc(NC(=O)CN2C(=O)c3cccc4cccc(c34)C2=O)nc1C	none
O=C(CN1C(=O)NC2(CCCCC2)C1=O)N1CCN(S(=O)(=O)c2cccc([N+](=O)[O-])c2)CC1	none
CNS(=O)(=O)c1cc(NC(=O)c2cncn2-c2ccccc2)ccc1C	TWEAK Fn14 block 78.7
CN(Cc1ccccc1)C(=O)N[C@@H](Cc1ccccc1)C(=O)O	TWEAK Fn14 block 81.1 (no result: TROY NFkB inh)
CCOc1ccc(S(=O)(=O)N(C)CC(=O)NC2CCCC2)cc1	none
COc1cc(NC(=O)CCS(=O)(=O)c2ccc3c(c2)oc(=O)n3C)cc(OC)c1OC	none
COc1ccc(S(=O)(=O)N2CCCCC2)cc1NC(=O)CCNC(=O)c1ccc(Cl)cc1	none
CCOCCCN(C)C1CCN(S(=O)(=O)c2csc(C(N)=O)c2)CC1	none
COCCOc1nc2c(c(=O)n(C)c(=O)n2C)n1Cc1cccc(OC)c1	Shn3 inh set2 87.4
NC(CCc1ccccc1)c1csc(NC(=O)Nc2ccccc2Oc2ccccc2)n1 (stereo not drawn)	Shn3 inh set2 96 (no result: EBV LMP1 NFkB, MITF TRPM1 inh)
CCc1c(-c2cccc(Br)c2)ncn1Cc1cccc(-c2ccccc2)c1	none (no result: EBV LMP1 NFkB, Shn3 inh set2, TWEAK Fn14 block, MITF TRPM1 inh, TROY NFkB inh)
COc1ccc(C(=O)NNC(=O)c2cccc(S(=O)(=O)N3CCOCC3)c2)cc1	Shn3 inh set2 96
COc1cc(C(C)=O)ccc1OCC(=O)Nc1ccc(Cl)c(S(=O)(=O)N2CCOCC2)c1	none
